Inhibition data for 47 molecules are collected here from PubChem BioAssay AID1986 (Sanford-Burnham Center for Chemical Genomics, 2009).

Structures are written as SMILES. The whole screen tested about 290,000 compounds, of which about 890 (0.31%) were called active. No stated cut-off is given here; in the data, active means inhibition mostly above about 52% (no sharp cut-off); inactive means mostly below about 76%. Only a selection was taken, and actives are over-represented in it overall.

The nature of the assay: inhibitors of HIV fusion peptide binding, primary screen, biochemical, uHTS, fluorescence dequenching (AID 1986). The note with it: cell-free peptide binding, 30 min, stronger effect = higher value.
Where [1] appears, read: measured here: repeat confirmation average inhibition, at 18.6 µM.

With `CC(=O)c1sc(NS(=O)(=O)c2ccc(C)cc2)nc1-c1ccccc1`, for the setting “at 20 µM”, the inhibition was 19.8% (inactive).
On to `COC(=O)[C@H](CCSC)NC(=O)NCCC1=CCCCC1`, for which the inhibition (at 20 µM) was 0.8% (inactive).
The same measure, in the same setting: under `O=C(OCCN1C(=O)c2cccc3c(N4CCOCC4)ccc(c23)C1=O)c1ccccc1Cl` stands 151% (inactive); under `Cc1cc(NC(=O)CCCC(=O)N(CC(=O)NC2CCCCC2)c2ccccc2)no1`, -0.7% (inactive); under `CCCN1C=CC(=C/C=C(\C#N)C(=O)OCC)C=C1`, 0.7% (inactive).
On the same count and under the same terms, under `S=C(NCc1ccccn1)Nc1ccccc1Cl` stands 1.2% (inactive); under `O=C1OC(/C=C/c2ccc(Cl)cc2Cl)=NC/1=C\c1cccs1`, 54.2% (active).
On the same count and under the same terms, under `COc1c(O)cc2c(c1O)C(=O)CC(c1ccccc1)O2` (stereo unspecified) stands -1.5% (inactive); under `CCCC(=O)NC(Nc1ccc(S(=O)(=O)Nc2cc(C)on2)cc1)(C(=O)OCC)C(F)(F)F` (stereo unspecified), -1.8% (inactive); under `N=C1S/C(=C\c2ccco2)C(=O)N1c1nccs1`, 51.1% (active).
For `COc1ccc(-c2nn(-c3ccccc3)cc2C(=O)N/N=C/c2ccc([N+](=O)[O-])o2)cc1`, the inhibition (at 20 µM) is 55.9% (inactive) and the inhibition under setting [1] worked out at 0.9%.
For `N#Cc1c(-c2ccccc2Cl)noc1/C=C/Nc1ccc(C(=O)O)cc1` the same measures were 53.5% (inactive) and 3.7%.
In the case of `O=c1[nH]nc(SCc2ccccc2Cl)n1-c1ccc2c(c1)OCCO2`, the inhibition (at 20 µM) was -1.4% (inactive).
On the same count and under the same terms, under `Cc1cc(C)c2nc(-c3cccnc3)cc(C(=O)Nc3ccc(S(=O)(=O)Nc4onc(C)c4C)cc3)c2c1` stands 57% (active); under `CCCc1nc(SC)[nH]c(=O)c1C`, -0.9% (inactive).
Regarding `O=C(CCCc1ccccc1)Nc1ccccn1`, the inhibition (at 20 µM) is -1.4% (inactive).
In the case of `COc1ccc(OC)c(CCNC(=O)c2ccc3c(c2)N(Cc2ccc(F)cc2)CCS3)c1`, where the note is “at 20 µM”, the inhibition is -0.6% (inactive).
With `O=C(Nc1ccc(Cl)cc1F)C1CCN(S(=O)(=O)c2cccnc2)CC1`, the inhibition (at 20 µM) is -1.9% (inactive).
Still for that read-out and setting: under `Cc1onc(-c2ccccc2Cl)c1C(=O)N1CCCc2ccccc21` stands -0.5% (inactive).
Same read-out and setting: under `COc1ccc(OC)c(NC(=O)CN(C)S(=O)(=O)c2ccc3nc(C)sc3c2)c1` stands -0.6% (inactive); under `O=C(c1cccnc1)N1CCN(Cc2ccc3c(c2)OCO3)CC1`, 2.7% (inactive).
Still for that read-out and setting: under `CCOC(=O)C1=C(COC(=O)C2(C)CC2(Cl)Cl)NC(=O)NC1c1ccccc1` (stereo unspecified) stands -1.7% (inactive); under `N#C/C(=C/c1ccc(N2CCCCCC2)o1)c1cccc(F)c1`, 3.6% (inactive).
On to `CC(C)CC1=NN2C(=N)/C(=C\c3coc4ccccc4c3=O)C(=O)N=C2S1`, for which the inhibition (at 20 µM) is 148% (inactive).
The same measure, in the same setting: under `CCOc1ccc(C(=O)Nc2ccc3c(c2)C(=O)NC3=O)cc1` stands 2.2% (inactive).
On the same count and under the same terms, under `COc1ccc(N2CC(O)=C(c3n(C)c4ccccc4[n+]3C)C2=N)cc1` stands 1.6% (inactive).
The same measure, in the same setting: under `O=C(CCCCCN1C(=O)c2ccccc2C1=O)Nc1ccc(C(=O)O)cc1` stands -1% (inactive).
Consider `COc1ccccc1N1CCN(C(=O)CCc2ccc(S(=O)(=O)NCC(C)C)cc2)CC1`, for which the inhibition (at 20 µM) is 0.1% (inactive).
Still for that read-out and setting: under `Cc1cnc(C(=O)OCc2csc(CC(=O)Nc3ccccc3C)n2)cn1` stands 1.8% (inactive); under `COc1ccc(C2CC(=O)c3cnc(NC(=O)c4cccc(OC)c4)nc3C2)cc1` (stereo unspecified), 5.8% (inactive).
On the same count and under the same terms, under `Cc1ccc(NC(=O)c2ccc3nsnc3c2)c(Cl)c1` stands 1.6% (inactive).
Still for that read-out and setting: under `CCOC(=O)CC1C(=O)NCCN1c1nc2ccc(C)cn2c(=O)c1/C=C1\SC(=S)N(C(C)CC)C1=O` (stereo unspecified) stands 148% (inactive).
Consider `Cc1ccc(SCCNCc2ccco2)cc1`, for which the inhibition (at 20 µM) is 0.3% (inactive).
Consider `COc1cc(N2CCCC2)c(OC)cc1/C=C(/C#N)c1cccc(Br)c1`, for which the inhibition is 51.2% (active) (at 20 µM) and 65.1% under setting [1].
In the case of `COc1cc(/C=C2/C(=O)ON=C2c2ccccc2)ccc1O`, the inhibition (at 20 µM) is 10.6% (inactive).
On the same count and under the same terms, under `COc1ccc(-n2c(C)cc(/C=C3\SC(=S)N(Cc4ccco4)C3=O)c2C)cc1` stands 38.3% (inactive); under `COC(=O)C1CCCCN1C(=O)c1cccc(OC2CCN(C(=O)C3CC3)CC2)c1` (stereo unspecified), 1.5% (inactive).
Still for that read-out and setting: under `Cc1nonc1OCCNC(=O)C12CC3CC(CC(C3)C1)C2` stands 0.6% (inactive); under `c1ccc(Oc2ncnc3sccc23)cc1`, -1.5% (inactive).
With `O=C1c2cccc3c(N4CCCCC4)ccc(c23)C(=O)N1c1ccccc1O`, the inhibition (at 20 µM) is 100% (active).
As to `Cc1ccc(S(=O)(=O)/N=C2/NC(=O)/C(=C/c3ccccc3)S2)cc1`, the inhibition is, setting by setting: (at 20 µM) 59.7% (inactive); under setting [1], 46.5%.
Take `CC(C(=O)O)N1C(=O)/C(=C/C=C/c2ccco2)SC1=S` (stereo unspecified): where the note is “at 20 µM”, the inhibition is 88.9% (active).
As to `N#CC1CC(c2ccc([N+](=O)[O-])cc2)=NN1c1ccc([N+](=O)[O-])cc1` (stereo unspecified), the inhibition (at 20 µM) is 83.7% (active).
Turning to `O=C(Nc1ccncc1)Nc1ccc(F)c(Cl)c1`, the inhibition (at 20 µM) was 0.5% (inactive).
`N#C/C(=C/c1ccc(-c2cc(C(=O)O)cc(C(=O)O)c2)o1)c1nc2ccccc2s1`: where the note is “at 20 µM”, the inhibition was 92.9% (active).
Same read-out and setting: under `CCCCC[C@H](O)/C=C/[C@@H]1[C@@H](C/C=C\CCCC(=O)O)[C@@H](O)C[C@H]1O` stands -0.8% (inactive); under `CC12CC3CC(C)(C1)CC(C(=O)NC1=NCCS1)(C3)C2`, -1.5% (inactive).
